Measured values published in PubChem BioAssay AID1508600 (Functional Genomics Laboratory (NCATS/FGL), 2020).
The whole screen tested about 53,000 sequences, of which about 3,700 (7%) were called active. Many of the other results were omitted from the sample, so actives are more common in it than they were. A number with no mark means an inactive call.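 The calls were made as follows: active = gene knockdowns whose robust z-score for IL-1 alpha signal is at least 2 or at most -2, so actives lie on both sides; inactive = the rest.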

assay: Components of the Cytosolic LPS Sensing Pathway: Gene Identification via Genome-wide siRNA Screen; details: RAW264.7 macrophages, IL-1a HTRF, actives lie on both sides, screened at 100 nM (by protocol), cells primed 5 h with Pam3CSK4 first;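 also: robust z of the log signal after scaling to non-targeting control siRNA wells of the plate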
In short: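 Knockdown: 100 nM siRNA, 48h, RAW264.7. Stimulation: Pam3CSK4 5 h, then LipidA via TransIT-TKO 24 h. Output: supernatant IL-1a HTRF, negative-control-normalized, log robust z-score; viability by CellTiter-Glo.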

Sequence	z-score
CCGCUCUUUUACAGCUGGATT against Rsl1d1	1.99
GGAAUGUCUAUCACAAUGGTT against Vmn1r230	1.78
GGAGCUGCUUUCAAAGCUGTT against Ccdc136	-0.831
GGACAAAUGAACAUGCUGATT against Edn2	-2.26 (active)
GCUAGUCAUGCUACGGAAUTT against Aftph	0.601
GGUUUUGCACAGCAUUGGUTT against Efna1	-1.02
GGAAAACAAGAGGUGAUCUTT against Bfar	-1.62
GGAGCUGGAAGAGUGGUAUTT against Clta	-0.535
CCCUGCUGUCGUUUUGACUTT against Senp3	-0.122
CCCGCAACAAUAAACCUGATT against Yif1b	-1.36
GCAUCCUGAGUCCGUAUCCTT against Rbm11	1.37
GGGAUUUCUUACCCUGUUUTT against Prr7	-0.222
GGUGAAAAGGUUGAUGUCATT against Spertl	-0.368
GGGUUCCAGUUUGUUUCCUTT against Cnbp	-0.901
CCGUAGUAUCCACUGAUUGTT against Olfr1322	-0.34
GGUGGAAUACUUGGAGCAGTT against Gstm4	2.98 (active)
GCUGGAAACCCGUAUACUATT against Krt23	2.16 (active)
GGCUUAAUUGCUAGCCAAGTT against Slc7a13	0.849
GCGAACUCCUCUUUAGGCATT against Chrng	-0.594
GGAAGAAGCUCUAUGCUGATT against Fbxo9	-0.589
GGAGAAGCUGCUGGCAGAATT against Trub1	-1.15
GGUUGCACUCAUCUUAAAATT against Zfp9	1.59

Sequence	z-score
GGAUAUAUUGAAAUGCCCATT against Zbtb14	0.394
GGCUUCCUUUUUGAAGCUATT against Slc35b4	0.258
GGUCAAGCAAGUGUUGGUUTT against Gart	-0.0147
GGGACACUACCCUGAUGAUTT against Vmn1r205	-2.05 (active)
GGUAGACUGAACUUCAGCATT against Larp6	-1.31
GGAUUUUUCAGAUUCUAGATT against Hs6st2	0.375
GGGCUUUGAUCAGUUCUACTT against Hoxd11	1.88
GCUAUAAGGCUUAAUAGGGTT against Dleu7	1.97
GGACCAAGAGGACAUUACCTT against Tbl3	-0.971
GGUAAUGAUACCUUGAAUGTT against H60a	2.11 (active)
GGAAGAUUGAAAUAGGCGATT against Mecom	-1.25
GCCCGAUAUUAUAACGGUGTT against Eomes	2.97 (active)
GGACAAUUGCCUUUUGACATT against Thbs3	0.146
GGAAAGGUUUAAUCAUGAATT against Spred1	0.602
GGUGAGUUCAUGGUUUCCUTT against Txnl4b	-0.142
CCUUGAUGCUCGUAGGAAGTT against Efr3a	-1.11
GGUCAAUUUGGUUUGUGAATT against Cenpa	-0.374
GGUGGUAAUAGACAAACACTT against Ctdnep1	-0.749
GGUCAGCAUCACCUACGAUTT against Prss8	-0.688
GGGUAAUACUCUUUGGUGCTT against Olfr594	0.34
GGCCAAAAAAACAUACAAGTT against Zbtb21	4.91 (active)
CGAUACACUGGUGCCCUAUTT against Tmem201	-0.158

Sequence	z-score
GCCAUGGCAUAAAAACUGGTT against P2rx6	-0.329
GGAGGAUAUGAGCAAGUACTT against Isg20	-0.476
GCAUUCCAACGGAUUUAAUTT against Dag1	2.21 (active)
GGCCCUUGUUUAAAGCCAUTT against Asns	0.0954
GGCUGUCUUACAAUGUAAUTT against Gabrb2	-0.638
GGCUCCUAACUCACUGGGATT against Ormdl1	0.0548
CCCACUGAUGAUUACGUUCTT against Irf5	-0.247
GGAUUAAAUCCGAAAAGCUTT against Tmem51	-2.36 (active)
GGACUGUUGCAUGACUCUCTT against Evc	1.08
GGGCAAGAAAGGUGUUUUGTT against Prdx5	0.432
GGAACCAAUCAGUUGGUUATT against Taf7	0.395
GGAUGAUAUCGGAGCCUGCTT against Clec4g	0.392
GGAAAUACCCUGAUAGCCATT against Etl4	0.215
GGCUAUGGAAAAAGAUAUGTT against Il21r	-1.02
GGACCAUGCUGGAUACUAUTT against Yrdc	1.74
CGGAUUAGAAGAGCCAAACTT against Cd59b	0.352
CGUAAAUAUGCCCGUAGUUTT against Bpifa1	0.31
CCAUUUUUACCUACAUCCATT against Olfr452	2.43 (active)
GGCGGGUUUGCUGAAUAACTT against Lrrc26	2.43 (active)
GCAAUGGUUUCGGCUACGATT against Hoxb3	2.18 (active)
GGUGAAGCAAAACGGAGGATT against H2-M10.1	0.512
CCUGUAUUUUACGAUCUUUTT against Best1	0.103

Sequence	z-score
GGUGUUUUCCAACAUCCUCTT against Ccrl2	3.06 (active)
GGUUUCUUUGCCUACCCAGTT against Prrc2b	-1.13
GGAGACUGCUAUAUUGGCUTT against 1700092C17Rik	-0.147
GGAAAAAGAGGCCUCAAAGTT against Nek5	1.46
GGUUUUAAAGGCCAUAUUGTT against Msmo1	-1.72
GGCUUUACUACUCAACCAUTT against Gjb3	-0.388
CCUAAAUUUGACUGUGCCUTT against Nudt10	2.13 (active)
CCCUACACGCAGGAGUUUUTT against Gtf3c1	-0.23
GGGAGAUGCAACAACAAGATT against Epx	-0.847
GGUCACUGAAUUGUCAAUCTT against Polr3h	0.773
CCAUCUGAUUAAUGGCUUCTT against Tm7sf2	1.03
GGCAGUCUACUUUACACGGTT against Prdm1	0.294
CGUUGCUGACUGCUAUGAATT against Tmprss13	-1.22
GGAGACUACUUUGUGUUUUTT against Ermp1	0.933
GGAGUUACGGGAUUCCGUUTT against Kras	1.7
CCCUUAAUAAAGAAGGGACTT against Atg9a	0.961
GGGCUAUUAAAUGAUUUCATT against Pax1	5 (active)
GGGUUUCCAGUACCUCAAUTT against Serpina6	-1.28
GGUCAAUUAUGAAGCACCUTT against Pabpc4	0.158
GGCAAAACAUGCUUGGACCTT against Zfp687	2.31 (active)
GGAGCAUUUUAUUCAGAUGTT against Rad23b	2.22 (active)
CGUCGUGGUUGGUAUGUAATT against Sacs	-1.18

Sequence	z-score
GGUUUUCCCACAUGUCAGATT against Zmat5	0.805
GGCUGAGAUCUAGCUUACATT against H3c15	-3.21 (active)
CGGGAUCUAUCCACUGAUGTT against Nrbp2	-0.983
GCAUCGUCUAUAUUUUUGGTT against Timm50	-1.56
GCACCAGUCGAAUCCUCAATT against Gpr137	-1.46
CGUUGUGAGGUUAUACGACTT against Tbc1d20	-0.862
GGAACCUAGAGAAAAAGAATT against Iyd	-1.18
GGGAAGAUUUUUCUGAUCUTT against Kcnk13	-1.52
GGUGUAGCUGGAAUUGGCATT against Nlrp4b	-0.0207
GCUGGACACGGAAGGUAUATT against Igsf8	-0.595
GCAACUAUCCACUCUCUGCTT against Emg1	0.977
GCAUACAAUCAUGUAAGAGTT against Adprh	0.0994
CCCUACUGUAUUAGAAAACTT against Dnph1	2.1 (active)
GGAUCUCGAGCUGACAGAATT against Arhgap33os	1.31
GGAGAAAAACUGAGCAGCCTT against Chst12	-1.72
GGACAACCGAAGUUUUAAUTT against E130308A19Rik	0.0435
GGUUAAGAGCGUACGUUUUTT against Tmem204	1.46
GGUACCAGACCUCAUAGUUTT against Cep95	2.16 (active)
GAGCUGUGAAUGCCUGUGGTT against Lyz2	-2.33 (active)
CCUGGAACAUAGAUGUAUATT against Jmjd4	0.484
